# Source: ChEMBL document CHEMBL1201862, “PubChem BioAssay data set” (2004)
# Entries with a potency or affinity are not part of this list. Only a part of the results of these assays is listed, not drawn at random.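 96-well plates; 48 h exposure; 5 concentrations. Endpoints by linear interpolation between flanking doses. Not reached: highest tested concentration assigned. At the GI50, growth is halved.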
# Experiments:
# Assay in all cases: NCI tumour cell line growth inhibition, 48 h
# [1] = test system: DLD-1
# [2] = test system: DMS-273
# [3] = test system: HOP-18
# [4] = test system: KM-20L2
# [5] = test system: LXFL 529
# [6] = test system: RXF 631
# [7] = test system: SNB-78
# [8] = test system: XF498
Substance,GI50 [1] [µM],GI50 [2] [µM],GI50 [3] [µM],GI50 [4] [µM],GI50 [5] [µM],GI50 [6] [µM],GI50 [7] [µM],GI50 [8] [µM]
"mu-(1,7-nanodiamine-N,N')bis-(cis-aminedichloroplatimum (II)), CHEMBL2146215",36.2,4.54,84.1,35.9,46.2,47.2,48.8,
"[Bis(aminomethyl)tetramethylenesilane]dichloropaltinum(II), CHEMBL2146205",39.1,14.6,43.5,24.4,27.4,49.3,,28
"CISPLATIN, CHEMBL11359",6.03,,7.71,7.48,4.83,,1.49,
"cis-Bis[[(trimethylsilyl)methyl]amino]tetrachloroplatinum(IV), CHEMBL2146191",,12.1,,,2.15,3.41,7.36,11
"[Bis(aminomethyl)pentamethylenesilane]dichloropaltinum(II), CHEMBL2146202",31.1,,37.7,12.2,12.9,18.4,,11.5
"[Bis(aminomethyl)dimethylsilane]tetrachloroplatinum(IV), CHEMBL2146190",12.8,1.02,,3.58,14.2,34.9,3.22,2.9
"[Bis(aminomethyl)dimethylsilane]dichloroplatinum (II), CHEMBL2146201",,5.62,,,44.2,> 100,16.7,17.2
"[Bis(aminomethyl)pentamethylenesilane]tetrachloropaltinum(IV), CHEMBL2146204",4.58,,42.6,3.14,4.97,4.63,,2.86
"[Bis(aminomethyl)ethylmethylsilane]tetrachloroplatinum(IV), CHEMBL2146192",,0.587,,,6.22,14.3,3.35,4.22
"[Bis(aminomethyl)tetramethylenesilane]tetrachloropaltinum(IV), CHEMBL2146189",11.8,,24.3,2.99,12.2,7.26,,3.56
"[Bis(aminomethyl)diethylsilane]tetrachloroplatinum(IV), CHEMBL2146203",8.65,,13,1.45,4.34,4.21,,2.77
